PubChem BioAssay (EPA / NIEHS)
Activity calls are given as the source filed them. Rule for the calls: active = hit-call score of the fitted dose curve at least 0.9, where 1 is the maximum; inactive = score below 0.9.

What was measured:
[1] = APR_HepG2_P-H2AX_72hr: Apredica 72-hour HepG2 Assay for H2AX Phosphorylation (AID 2282916); conditions: imaging, actives raise or lower the signal;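 note: phospho-histone H2A.x immunostain intensity per cell marking DNA damage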
In short: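 HepG2; cpd 0.39–200 uM ×10 conc, duplicates; 0.5% DMSO; 72 hr. Fix 3.7% formaldehyde 30 min RT, 0.5% Triton X-100 10 min. Anti-phospho-H2A.x 1:200 + Hoechst 2 ug/mL, 60 min RT; ArrayScan imaging.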

[2] = APR_HepG2_MitoMembPot_72hr: Apredica 72-hour HepG2 Assay for Mitochondrial Membrane Potential (AID 2282917); conditions: imaging, actives raise or lower the signal
In short: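 Membrane potential read by MitoTracker Red CMXRos (250 nM, 30 min, pre-fixation) fluorescence imaging of HepG2 after 72 hr exposure. Ten concentrations, 0.39–200 uM, duplicate wells, 0.5% DMSO; fitted in both directions against DMSO baseline.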

[3] = APR_HepG2_MitoticArrest_72hr: Apredica 72-hour HepG2 Assay for Mitotic Arrest (AID 2282918); conditions: high-content imaging, actives raise or lower the signal
In short: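 HepG2, 72 hr exposure, 0.39–200 uM in duplicate, 0.5% v/v DMSO final. Formaldehyde-fixed, Triton-permeabilized, anti-phospho-histone H3/FITC plus Hoechst. ArrayScan imaging at 20x; curves fit bidirectionally against DMSO baseline.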

[4] = APR_HepG2_MicrotubuleCSK_72hr: Apredica 72-hour HepG2 Assay for Microtubule CSK Stabilty (AID 2282919); conditions: HepG2 microtubule cytoskeleton, high-content imaging, actives raise or lower the signal
In short: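 Read-out is tubulin fluorescence intensity from high-content imaging of HepG2 cells, with nuclei identified by Hoechst 33342. Treatment lasts 72 h at 0.39–200 uM, and curves are fitted bidirectionally against the DMSO negative control.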

[5] = APR_HepG2_P-H2AX_24hr: Apredica 24-hour HepG2 Assay for H2AX Phosphorylation (AID 2282920); conditions: high-content imaging, actives raise or lower the signal
In short: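 HCS fluorescence imaging of phospho-H2A.x immunostain (with Hoechst 33342 nuclear counterstain) in HepG2 after 24 hr compound exposure; 10 concentrations, 0.39–200 uM, duplicate wells, 0.5% v/v DMSO. Gain or loss of signal fitted relative to DMSO baseline.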

[6] = APR_HepG2_StressKinase_72hr: Apredica 72-hour HepG2 Assay for Stress Kinase (AID 2282921); conditions: HepG2 stress kinase (phospho-c-Jun) imaging, actives raise or lower the signal
In short: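 Dose 0.39–200 uM (10 pts, duplicate), 0.5% DMSO; 72 h; fix 3.7% formaldehyde 30 min RT; Triton permeabilize; anti-phospho-c-Jun/Cy3 + Hoechst 60 min RT; image 20x; fit gain/loss vs DMSO.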

[7] = APR_HepG2_StressKinase_24hr: Apredica 24-hour HepG2 Assay for Stress Kinase (AID 2282922); conditions: HepG2 stress kinase (phospho-c-Jun) imaging, actives raise or lower the signal
In short: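 HepG2, 24 hr dosing, 0.39–200 uM in duplicate, 0.5% DMSO; formaldehyde fix (3.7%), 0.5% Triton X-100; anti-phospho-c-Jun + Cy3 secondary, Hoechst counterstain; ArrayScan imaging; bidirectional curve fit vs DMSO baseline.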

[8] = APR_HepG2_MitoMass_72hr: Apredica 72-hour HepG2 Assay for Mitochondrial Mass (AID 2282924); conditions: high-content imaging, actives raise or lower the signal;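 note: MitoTracker Red CMXRos stain intensity per cell imaged as mitochondrial mass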
In short: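 HepG2, 72 hr cmpd, 10 conc 0.39–200 uM in dup, DMSO 0.5% v/v. MitoTracker Red CMXRos 250 nM 30 min pre-fix; formaldehyde 3.7% fix 30 min RT. HCS imaging, gain/loss fit vs DMSO.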

[9] = APR_HepG2_NuclearSize_72hr: Apredica 72-hour HepG2 Assay for Nuclear Size (AID 2282925); conditions: high-content imaging, actives raise or lower the signal
In short: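 HepG2; cpd 0.39–200 uM, 10 conc, duplicate; 72 h; DMSO 0.5% v/v; fix 3.7% formaldehyde 30 min RT; Triton permeabilization; Hoechst 2 ug/mL; HCS imaging 20x; nuclear diameter; gain/loss fit vs DMSO.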

[10] = ATG_CRE_CIS: Attagene CIS-FACTORIAL HepG2 Assay for human cAMP Responsive Element (CRE) binding protein 3 (AID 2282926); conditions: HepG2 CRE cis-reporter, Attagene multiplexed mRNA; actives raise or lower the signal
In short: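 Endogenous CRE-binding activity in HepG2 is reported through a cis-regulated transfected reporter. Following a day of exposure, mRNA levels are determined by reverse transcription PCR and fluorescent fragment analysis; fits run in both directions versus DMSO.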

[11] = target: CCAAT/enhancer-binding protein beta (Homo sapiens) (UniProt P17676); experiment: ATG_C_EBP_CIS: Attagene CIS-FACTORIAL HepG2 Assay for human CCAAT/Enhancer Binding Protein (C/EBP) beta (AID 2282927); conditions: HepG2 Attagene cis-factorial transcription factor reporter; actives raise or lower the signal
In short: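 Endogenous C/EBPb-driven reporter transcripts measured in transfected human HepG2 cells at 24 h via RT-PCR and capillary electrophoresis of labelled fragments. Activity fitted in both directions relative to DMSO baseline.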

[12] = ATG_CMV_CIS: Attagene CIS-FACTORIAL HepG2 Assay for human CMV (Internal Marker) (AID 2282928); conditions: HepG2 CMV promoter reporter, transcription factor profiling; actives raise or lower the signal;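 note: endpoint acts as a background internal control marker rather than a target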
In short: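 After transient transfection of HepG2 with reporter transcription units driven by cis-regulatory promoters, cells receive test chemical for 24 h. Labeled reporter amplicons, digested with HpaI, are sized and quantified by capillary electrophoresis against DMSO.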

[13] = ATG_DR4_LXR_CIS: Attagene CIS-FACTORIAL HepG2 Assay for human Liver X Receptor (LXR), DR4 submotif (AID 2282929); conditions: HepG2 Attagene DR4 cis-reporter, mRNA transcription; actives raise or lower the signal
In short: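 Transiently transfected HepG2 liver cells; cis-regulated reporters; 24 h dosing. RT-PCR plus CE read-out of reporter mRNA. DMSO baseline, bidirectional curve fitting.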

[14] = target: Aryl hydrocarbon receptor (Homo sapiens) (UniProt P35869); experiment: ATG_Ahr_CIS: Attagene CIS-FACTORIAL HepG2 Assay for human Aryl Hydrocarbon Receptor (Ahr) (AID 2282930); conditions: HepG2 AhR cis-factorial reporter transcription; actives raise or lower the signal
In short: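 Reporter mRNA levels, quantified by RT-PCR and fluorescent capillary electrophoresis, reflect endogenous AhR transcriptional activity in HepG2 cells carrying transfected cis-promoter reporter constructs. Readout at 24 h post-dose; gain or loss fitted against DMSO baseline.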

[15] = ATG_AP_2_CIS: Attagene CIS-FACTORIAL HepG2 Assay for human Activator Protein 2 (AP-2) (AID 2282932); conditions: HepG2 AP-2 cis-reporter, Attagene transcription factor profiling; actives raise or lower the signal
In short: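 HepG2, transient MRTU transfection, cis-regulated reporters; 24 h compound exposure; RNA isolated, RT-PCR, 6-FAM labelling, HpaI digest, CE fluorescence. DMSO = negative control/baseline, bidirectional fit.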

[16] = ATG_BRE_CIS: Attagene CIS-FACTORIAL HepG2 Assay for human Bone Morphogenetic Protein (BMP) Response Element (BRE) (AID 2282933); conditions: HepG2 BMP response element reporter, Attagene transcription factor profiling; actives raise or lower the signal
In short: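 Endogenous transcription factor activity at a BMP response element was monitored in transfected HepG2 cells 24 h after dosing. Fluorescent RT-PCR products were resolved by capillary electrophoresis, and activity was fitted in both directions versus DMSO.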

[17] = target: Retinoic acid receptor alpha (Homo sapiens) (UniProt P10276); experiment: ATG_DR5_RAR_CIS: Attagene CIS-FACTORIAL HepG2 Assay for human Retinoic Acid Receptor Alpha (RARE), DR5 submotif (AID 2282934); conditions: HepG2 Attagene cis-factorial RARE DR5 reporter, mRNA; actives raise or lower the signal;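 for AC50: reporter responds to endogenous RAR alpha beta and gamma in HepG2 not RARA alone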
In short: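 Reporter transcripts from a DR5-regulated unit, measured via RT-PCR plus capillary electrophoresis, reflect endogenous RAR activity in transiently transfected human HepG2 liver cells. Exposure lasted 24 h; gain or loss of signal scored against DMSO.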

[18] = target: Transcription factor E2F1 (Homo sapiens) (UniProt Q01094); experiment: ATG_E2F_CIS: Attagene CIS-FACTORIAL HepG2 Assay for human E2F Transcription Factor 1 (AID 2282935); conditions: HepG2 Attagene cis-reporter, E2F reporter RNA transcripts; actives raise or lower the signal
In short: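 Cis-element reporter mRNA induction in transiently transfected HepG2, 24 h exposure. Activity fitted in both directions relative to DMSO negative control.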

[19] = APR_HepG2_p53Act_72hr: Apredica 72-hour HepG2 Assay for p53 Activation (AID 2282923); conditions: high-content imaging, actives raise or lower the signal;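 note: average cellular p53 protein immunofluorescence intensity in HepG2 cells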
In short: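 10-pt conc. 0.39–200 uM, duplicate, 0.5% DMSO; 72 hr exposure; 3.7% formaldehyde fix, 0.5% Triton perm; sheep anti-p53/Cy5 + Hoechst; ArrayScan 20x, 6 images/well; gain/loss fit vs DMSO.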

[20] = ATG_AP_1_CIS: Attagene CIS-FACTORIAL HepG2 Assay for human Activator Protein 1 (AP-1) (AID 2282931); conditions: HepG2 Attagene cis-factorial AP-1 reporter mRNA; actives raise or lower the signal
In short: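 We transfected HepG2 cells transiently with a set of cis-regulated reporter transcription units, dosed them for 24 h, and quantified reporter mRNA via RT-PCR and capillary electrophoresis, scoring gain or loss of signal relative to DMSO.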

Measured: AC50

CCAAT/enhancer-binding protein beta (Homo sapiens), sequence (P17676 whole entry, looked up, the tested form may be a part): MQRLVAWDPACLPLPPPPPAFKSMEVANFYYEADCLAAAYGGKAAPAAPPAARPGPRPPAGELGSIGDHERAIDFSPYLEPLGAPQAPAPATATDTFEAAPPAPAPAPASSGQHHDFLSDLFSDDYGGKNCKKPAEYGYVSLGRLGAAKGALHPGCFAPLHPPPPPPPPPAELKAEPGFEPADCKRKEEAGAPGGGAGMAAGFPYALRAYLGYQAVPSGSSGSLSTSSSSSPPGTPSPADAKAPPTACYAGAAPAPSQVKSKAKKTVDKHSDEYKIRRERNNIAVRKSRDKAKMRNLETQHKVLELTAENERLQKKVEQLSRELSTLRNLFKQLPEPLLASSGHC
Transcription factor E2F1 (Homo sapiens), sequence (Q01094 whole entry, looked up): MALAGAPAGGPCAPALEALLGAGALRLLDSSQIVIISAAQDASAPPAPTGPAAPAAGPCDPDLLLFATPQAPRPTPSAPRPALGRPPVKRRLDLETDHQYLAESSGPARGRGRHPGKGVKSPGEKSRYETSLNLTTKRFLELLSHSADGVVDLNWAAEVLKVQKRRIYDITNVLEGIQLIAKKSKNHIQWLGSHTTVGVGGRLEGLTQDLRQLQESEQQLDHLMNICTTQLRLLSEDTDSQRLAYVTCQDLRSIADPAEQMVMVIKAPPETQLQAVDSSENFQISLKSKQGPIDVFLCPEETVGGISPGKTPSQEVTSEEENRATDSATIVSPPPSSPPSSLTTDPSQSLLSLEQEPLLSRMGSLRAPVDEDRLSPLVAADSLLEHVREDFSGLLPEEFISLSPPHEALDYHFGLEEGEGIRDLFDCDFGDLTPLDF
Aryl hydrocarbon receptor (Homo sapiens), sequence (P35869 whole entry, looked up): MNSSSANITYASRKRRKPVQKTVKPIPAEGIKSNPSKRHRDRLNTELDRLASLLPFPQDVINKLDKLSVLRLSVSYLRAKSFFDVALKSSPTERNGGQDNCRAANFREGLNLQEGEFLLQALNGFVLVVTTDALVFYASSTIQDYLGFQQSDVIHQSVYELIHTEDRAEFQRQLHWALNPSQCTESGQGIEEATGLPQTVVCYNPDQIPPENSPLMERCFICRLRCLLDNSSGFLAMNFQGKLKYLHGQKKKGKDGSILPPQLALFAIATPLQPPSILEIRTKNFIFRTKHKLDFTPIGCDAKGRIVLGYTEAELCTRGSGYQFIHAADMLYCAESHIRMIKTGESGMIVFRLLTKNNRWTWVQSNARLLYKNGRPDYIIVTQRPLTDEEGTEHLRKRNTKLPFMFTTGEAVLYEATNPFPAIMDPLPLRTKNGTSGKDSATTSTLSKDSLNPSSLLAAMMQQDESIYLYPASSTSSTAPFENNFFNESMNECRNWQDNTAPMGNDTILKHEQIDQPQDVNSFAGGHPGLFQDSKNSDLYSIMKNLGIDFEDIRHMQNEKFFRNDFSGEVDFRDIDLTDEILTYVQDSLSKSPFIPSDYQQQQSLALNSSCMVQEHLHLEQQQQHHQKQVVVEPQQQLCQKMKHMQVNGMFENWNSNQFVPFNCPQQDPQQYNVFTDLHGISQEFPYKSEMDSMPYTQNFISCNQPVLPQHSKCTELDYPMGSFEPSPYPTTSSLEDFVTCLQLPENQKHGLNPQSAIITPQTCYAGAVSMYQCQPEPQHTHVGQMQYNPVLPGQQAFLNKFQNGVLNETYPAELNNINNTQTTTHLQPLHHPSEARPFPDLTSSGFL
Retinoic acid receptor alpha (Homo sapiens), sequence (P10276 whole entry, looked up): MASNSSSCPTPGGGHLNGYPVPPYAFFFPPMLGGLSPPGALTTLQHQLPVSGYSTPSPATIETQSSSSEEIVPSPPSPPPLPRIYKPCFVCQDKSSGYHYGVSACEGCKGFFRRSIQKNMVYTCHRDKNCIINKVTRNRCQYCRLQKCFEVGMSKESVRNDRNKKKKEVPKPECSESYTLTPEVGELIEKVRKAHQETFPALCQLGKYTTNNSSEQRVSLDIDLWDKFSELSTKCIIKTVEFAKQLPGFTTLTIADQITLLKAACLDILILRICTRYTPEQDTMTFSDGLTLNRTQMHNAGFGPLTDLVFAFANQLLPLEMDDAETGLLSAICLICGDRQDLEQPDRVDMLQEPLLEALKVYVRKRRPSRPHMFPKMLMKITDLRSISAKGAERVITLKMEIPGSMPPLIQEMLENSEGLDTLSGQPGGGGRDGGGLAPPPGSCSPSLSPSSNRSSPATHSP

CCCCCCCCCCCCCCCCO
active: [17] 100 µM
not listed: [19] | [20]
inactive: all other assays above

NC(=Nc1ccccc1)Nc1ccccc1
active: [1] 22.4 µM | [3] 22.8 µM | [4] 34 µM | [6] 10.3 µM | [19] 23.4 µM | [13] 61.8 µM
not listed: [14] | [17] | [18]
inactive: all other assays above

C/C=C/C=C/C(=O)O
active: [1] 93 µM | [3] 98.2 µM | [8] 47.5 µM | [9] 60.7 µM
not listed: [14] | [17] | [19]
inactive: all other assays above

CCCCC(CC)COP(=O)(OCC(CC)CCCC)OCC(CC)CCCC (centres undefined)
active: [1] 46.1 µM | [3] 31.5 µM | [4] 51.5 µM | [5] 68 µM | [19] 42.5 µM | [14] 68.9 µM
not listed: [9] | [17]
inactive: all other assays above

Cn1cnc2c1c(=O)[nH]c(=O)n2C
not listed: [14] | [19]
inactive: all other assays above

O=C(O)c1[nH]n(-c2ccc(S(=O)(=O)O)cc2)c(=O)c1N=Nc1ccc(S(=O)(=O)O)cc1
active: [14] 58.7 µM
not listed: [9] | [17] | [18]
inactive: all other assays above

O=NO
not listed: [9] | [18] | [19]
inactive: all other assays above

CCCCc1nc2cccnc2n1Cc1ccc(-c2ccccc2-c2nnn[nH]2)cc1
active: [3] 67.1 µM | [4] 94.4 µM | [5] 48.6 µM | [8] 118 µM
not listed: [9] | [14] | [17] | [20]
inactive: all other assays above

CN(C)C(=O)NC1(c2ccccc2)CCN(CC[C@@]2(c3ccc(F)c(F)c3)CN(C(=O)c3ccccc3)CCO2)CC1
active: [1] 91.8 µM | [3] 86 µM | [4] 82.9 µM | [6] 104 µM | [19] 97.7 µM
not listed: [14] | [17] | [18] | [20]
inactive: all other assays above

c1ccc2occc2c1
active: [8] 100 µM | [14] 21.7 µM
not listed: [7] | [17]
inactive: all other assays above

CN(C)CCCN(C)CCCN(C)C
active: [13] 24.5 µM
not listed: [7] | [17] | [18] | [20]
inactive: all other assays above

O=[Si]=O
not listed: [9] | [14] | [20]
inactive: all other assays above

CC(=O)OCC(COC(C)=O)OC(C)=O
not listed: [17] | [18] | [19] | [20]
inactive: all other assays above

C/C=C/c1ccc(OC)cc1
not listed: [14] | [17] | [19] | [20]
inactive: all other assays above

CS(=O)(=O)c1ccc([C@@H](C[C@H]2CCC(=O)C2)C(=O)Nc2cnccn2)cc1Cl
active: [8] 43.7 µM
not listed: [7] | [14] | [17]
inactive: all other assays above
